Source: PubChem BioAssay (National Center for Advancing Translational Sciences (NCATS))
Pol kappa inh-1: DNA polymerase kappa (human) inhibition. purified Pol kappa, fluorescent DNA synthesis assay, 10 min. Potency, µM (titrated, usually from 107 µM), without a hit: top-dose activity, negative = inhibition, hits mostly inhibitors. hit rate 0.53% among 400,000; further: on the % scale 0 is the no-effect control and ±100 the full control effect
Target sequence (Q9UBT6 whole entry, looked up): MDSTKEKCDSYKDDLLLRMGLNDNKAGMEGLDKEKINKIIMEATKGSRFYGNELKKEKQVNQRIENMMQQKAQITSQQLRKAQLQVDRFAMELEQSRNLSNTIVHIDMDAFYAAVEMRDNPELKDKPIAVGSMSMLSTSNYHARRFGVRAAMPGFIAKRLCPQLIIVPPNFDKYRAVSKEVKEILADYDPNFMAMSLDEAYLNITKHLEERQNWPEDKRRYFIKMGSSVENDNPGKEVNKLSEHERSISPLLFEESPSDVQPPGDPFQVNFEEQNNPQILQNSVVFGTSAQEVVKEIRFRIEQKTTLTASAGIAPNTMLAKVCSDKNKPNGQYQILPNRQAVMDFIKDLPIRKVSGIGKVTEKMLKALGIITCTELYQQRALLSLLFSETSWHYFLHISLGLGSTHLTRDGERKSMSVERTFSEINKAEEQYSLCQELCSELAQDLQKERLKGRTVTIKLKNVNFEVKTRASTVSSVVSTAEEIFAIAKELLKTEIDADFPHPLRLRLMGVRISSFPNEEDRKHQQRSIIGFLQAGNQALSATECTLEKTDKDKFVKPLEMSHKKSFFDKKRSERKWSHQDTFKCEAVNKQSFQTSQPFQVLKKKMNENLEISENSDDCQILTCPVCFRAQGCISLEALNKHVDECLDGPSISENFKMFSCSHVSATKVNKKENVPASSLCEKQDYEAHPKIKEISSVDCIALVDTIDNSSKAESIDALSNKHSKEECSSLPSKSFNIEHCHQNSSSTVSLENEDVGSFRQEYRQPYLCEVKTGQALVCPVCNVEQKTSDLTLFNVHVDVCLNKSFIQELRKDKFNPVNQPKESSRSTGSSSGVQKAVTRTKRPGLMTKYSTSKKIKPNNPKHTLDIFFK
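Inhibition of 10 nM Pol kappa is measured by a fluorescent read-out at 0 and 10 min following addition of 50 nM substrate (final), with a 15-min room-temperature compound preincubation.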
Pol iota inh: blocks human DNA polymerase iota activity. hit rate 1% among 390,000. Pol iota fluorescent replication assay, 10 min. Q9UNA4. Potency, µM (doses to about 115 µM), for inactives: at the highest dose activity, negative = inhibition, hits mostly inhibitors. AID 588590
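Fluorescent replication assay read twice, at 0 min and 10 min after adding 50 nM (final) substrate. Enzyme (10 nM) and compounds were first incubated 15 min at room temperature; enzyme-free buffer wells were negative controls.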
Pol beta inh: blocks human DNA polymerase beta activity | P06746 | Pol beta primer extension/strand displacement, fluorescence kinetic | Potency, µM (series often up to 114 µM), for the others: top-dose activity change, negative = inhibition, actives largely listed as inhibitors | hit rate 1.3% among 340,000 | AID 485314; further: on the % scale 0 is the no-effect control and ±100 the full control effect
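Human Pol beta at 10 nM; strand-displacement substrate 50 nM final. Compound exposure 15 min at room temperature before start, reaction 10 min at room temperature.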
FEN1 inhibitor: inhibitors of human flap endonuclease 1; P39748; Recombinant FEN1 flap cleavage, fluorescence, 15 min; Potency, µM (series often up to 114 µM), for inactives: at the highest dose activity change, negative = inhibition, most hits filed as inhibitors; hit rate 0.35% among 390,000; further: on the % scale 0 is the no-effect control and ±100 the full control effect; nearly all actives have a fitted effect of over 65% in size
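Potency values derive from four-parameter Hill fits of normalized qHTS data. The reaction used 10 nM FEN1 preincubated 15 min at room temperature with compound, then 50 nM DNA substrate, read at 0 and 15 min.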
Pol eta inh-1: DNA polymerase eta (human) inhibition; Potency, µM (top dose mostly 114 µM), for inactives: top-dose activity change, negative = inhibition, most hits filed as inhibitors; recombinant Pol eta, fluorescent DNA replication assay; hit rate 1.2% among 390,000; Q9Y253; further: on the % scale 0 is the no-effect control and ±100 the full control effect
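Pol eta at 10 nM preincubated with compounds 15 min at room temperature; reaction started with fluorescent substrate (50 nM final) and read kinetically at 0 and 10 min.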
WRN inhibitor: WRN helicase (human) inhibition | Q14191 | WRN helicase unwinding, fluorescent forked duplex, kinetic | Potency, µM (top dose mostly 114 µM), for the others: top-dose activity change, negative = inhibition, hits mostly inhibitors | hit rate 0.46% among 360,000; further: on the % scale 0 is the no-effect control and ±100 the full control effect; nearly all actives have a fitted effect of over 55% in size
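WRN at 20 nM final preincubated with compound 15 min at room temperature; reaction started with 100 nM fluorophore/quencher forked duplex oligonucleotide and 2 mM ATP final. Unwinding followed kinetically by red fluorescence (ex 525, em 598 nm).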
Pol kappa inh-2: confirmation of human DNA polymerase kappa inhibitors. shares compounds with Pol eta inh-1. purified Pol-kappa, fluorescent strand-displacement substrate. Potency, µM, hits mostly inhibitors. hit rate 76% among 920. AID 720501
Pol eta inh-2: confirmation of human DNA polymerase eta inhibitors. shares compounds with Pol eta inh-1. Pol eta primer extension, TAMRA/BHQ fluorescence, 10 min. Potency, µM, hits mostly inhibitors. hit rate 64% among 2,600. AID 720502
Active calls of the source: *; ? = inconclusive; . = not tested or not shown; [ ] = remark or other dose. This is a sample that favours compounds with a hit; in the whole collection about 2.4% have one here. The call rests on the fitted dose curve; in most records, active means well fitted curve in the direction sought with a large enough effect; inconclusive means small, poorly fitted or top-dose-only effect, or another doubt; inactive means no such curve, though single readings can be large; an effect the other way counts as inactive or inconclusive. Potency means the concentration at half of the fitted maximal effect.

SMILES	Pol kappa inh-1	Pol iota inh	Pol beta inh	FEN1 inhibitor	Pol eta inh-1	WRN inhibitor	Pol kappa inh-2	Pol eta inh-2
O=C(OCc1cc(=O)n2ccsc2n1)c1ccccc1NCCO	?	20µM*	.	8.8%	22.4µM*	-11.4%[11.6 µM]	.	?
O=C(O)c1cc(S(=O)(=O)O)cc(Nc2c3ccccc3nc3ccccc23)c1O	?	?	-7.0%	-21.4%	22.4µM*	-23.2%[11.6 µM]	16.8*	30.1*
Cc1c(C(=O)O)cccc1-c1ccc(/C=N/n2cnnc2)o1	89.1µM*	35.5µM*	25.1µM*	-13.7%	20µM*	-6.3%[11.6 µM]	15*	47.8*
COc1ccc(NC(=O)/C(C#N)=C\c2ccc(-c3cc(C(=O)O)ccc3C)o2)cc1	?	?	22.4µM*	-10.9%	20µM*	?	47.4*	42.6*
CCc1ccc(S(=O)(=O)NCc2cccn2Cc2cccc(C)c2)cc1	-7.2%[60.1 µM]	-9.3%	?	-25.9%	-17.4%	.	.	.
O=c1c(-c2ccc(F)cc2)nc2cnc(N3CCNCC3)nc2n1Cc1ccc(F)cc1	-4.1%[60.1 µM]	.	.	.	.	.	.	.
Cc1ccc(CC(=O)NO)cc1	2.5%	14.2%	.	-7.4%	.	.	.	.
Cc1csc(=O)n1CCC(=O)OCC(=O)Nc1ncc(Cl)cc1Cl	?	?	.	13.8%	22.4µM*	-35.2%	21.2*	?
COc1ccccc1Nc1c2c(nc3ccc(NC(=O)/C=C/c4cccc(OC)c4OC)cc13)CCCC2	?	-14.7%	-22.4%	4.1%	7.3%	.	0.844*	.
CSCC[C@H](NC(=O)[C@@H](NC(=O)[C@H](CCC(=O)O)NC(=O)[C@H](CCSC)NC(=O)[C@H](CC(N)=O)NC(=O)[C@H](CCC(=O)O)NC(=O)[C@H](CC(N)=O)NC(=O)[C@H](CO)NC(=O)[C@H](C)N)[C@@H](C)O)C(=O)O	8.7%[60.1 µM]	.	.	.	.	.	.	.
CCOC(=O)C1=C(CS(=O)(=O)c2ccc(F)cc2)NC(=O)NC1c1cc(OC)c(O)c(OC)c1 (stereo unspecified)	3.6%	10.5%	12.4%	-0.9%	1.3%	4.5%	.	.
C(=C\c1nc2ccccc2o1)/c1ccc2c(c1)OCO2	1.5%	9.6%	.	-1.5%	.	.	.	.
COc1ccc2c(c1)Oc1nc(-c3ccc(C)cc3)nc(SCC(=O)Nc3cccc(C(=O)O)c3)c1C2	.	.	.	.	.	.	29.9*	.
COc1ccc(-c2nn(CCC(=O)O)cc2/C=C2\SC(N)=NC2=O)cc1OC	?	-21.2%	-1.3%	0.3%	10µM*	-4.8%[11.6 µM]	.	42.6*
Nc1ccc(Cc2ccc(N)c(C(=O)O)c2)cc1C(=O)O	0.4%	-18.6%	-12.0%	4.2%	2.6%	-4.6%	.	.
COc1ccc(NC(=O)Nc2ccc(OC)c(OC)c2)c([N+](=O)[O-])c1	6.4%	0.7%	30.7%	6.1%	-3.0%	-5.9%	.	.
Cc1ccc(C2CC(=O)N(Cc3ccccc3F)c3c2c(C)nn3-c2nc(C)cc(C)n2)cc1 (stereo unspecified)	-9.8%	0.6%	-21.1%	12.6%	-19.3%	.	.	.
CC1CN(c2ccccc2)c2nc3c(c(=O)[nH]c(=O)n3C)n2C1 (stereo unspecified)	-8.0%	1.3%	31.2%	-6.5%	-8.3%	13.9%	.	.
O=S(=O)(c1ccc(F)cc1)N1CCN(c2nc(-c3ccc(F)cc3)nc3cc(Cl)ccc23)CC1	-4.1%	-8.9%	.	-16.4%	.	.	.	.
CC(=O)NCc1ccc(C(=O)COC(=O)COc2ccccc2)s1	?	44.7µM*	.	4.7%	22.4µM*	-18.3%	.	75.7*
COc1cc(C(CC(=O)N2CCCC2)c2c(OC)cc(OC)c3ccc(=O)oc23)cc(OC)c1OC (stereo unspecified)	?	?	?	1.0%	31.6µM*	1.1%[11.6 µM]	.	84.9*
Cc1noc(C)c1-c1nc(NCc2ccccc2)c2ccccc2n1	-3.4%[60.1 µM]	.	.	.	.	.	.	.
CCN(CC)CCNC(=O)c1ccc2c(=O)n3nc(Nc4ccccc4OC)sc3nc2c1	0.6%	5.6%	-24.5%	?	?	.	.	.
O=C(CSc1nccn1-c1ccccc1)c1ccc(Cl)cc1	-2.3%	-4.3%	5.7%	6.3%	-13.6%	-3.3%	.	.
COc1c(N2CCN[C@H](C)C2)c(F)cc2c(=O)c(C(=O)O)cn(C3CC3)c12	-5.8%	-20.5%	?	-27.5%	-3.0%	0.3%	.	.
SMILES	Pol kappa inh-1	Pol iota inh	Pol beta inh	FEN1 inhibitor	Pol eta inh-1	WRN inhibitor	Pol kappa inh-2	Pol eta inh-2
O=C1C=CC(=O)N1c1cccc2cccnc12	89.1µM*	?	.	-5.1%	28.2µM*	?	?	75.7*
CCc1ccc(OCc2cc(=O)n3cc(C)sc3n2)cc1	-1.1%	-11.1%	-2.8%	-4.6%	-9.9%	.	.	.
CCS(=O)(=O)C1=NN2C(=N)/C(=C\c3ccc(OCCOc4cccc(OC)c4)c(OC)c3)C(=O)N=C2S1	-25.4%	?	50.1µM*	-1.5%	35.5µM*	-33.0%	?	?
C/C(=N\Nc1ccc(C(=O)O)cc1)c1ccc(Br)cc1	?	39.8µM*	20µM*	1.8%	12.6µM*	-13.6%	.	26.9*
O=C(CSc1nc(=O)n2cc(Cl)ccc2n1)Nc1ccc2c(c1)OCCO2	-43.7%	-19.1%	.	-2.1%	28.2µM*	?	.	?
Clc1ccc(CN(Cc2ccccc2)C(c2cccs2)c2nnnn2C2CCCC2)cc1 (stereo unspecified)	-11.7%	-5.0%	6.5%	4.7%	-9.5%	-4.7%	.	.
CCOc1ccc2[nH]c(C(=O)N/N=C/c3ccc(OC)cc3)cc2c1	-1.2%	-7.8%	15.3%	-11.6%	-9.4%	2.3%	.	.
CC(=O)Oc1cc(C(=O)OCC(=O)NC23CC4CC(CC(C4)C2)C3)cc(OC(C)=O)c1OC(C)=O	17.8µM*	?	.	14.1µM*	3.16µM*	14.1µM*	8.44*	9.53*
CCCCN(CCCC)C(=O)c1c[nH]c2ccc(S(=O)(=O)Nc3cccc(Cl)c3C)cc2c1=O	-15.3%[60.1 µM]	79.4µM*	35.5µM*	2.4%	39.8µM*	.	15*	75.7*
Cc1ccc(C(=O)c2cn(Cc3ccccc3)c3c(F)cc(F)cc3c2=O)cc1	-12.9%	11.7%	2.5%	2.3%	-2.2%	.	.	.
O=C1NC(=S)SC1=C1CCCC1	14.1µM*	?	22.4µM*	79.4µM*	20µM*	44.7µM*	.	?
O=C(/C=C/c1ccc(C(F)(F)F)cc1)OC(C(=O)NC1CC1)c1ccccc1 (stereo unspecified)	-14.7%	-19.9%	.	16.0%	.	.	.	.
O=S(=O)(Nc1ccc(-c2csc(-c3ccccc3)n2)cc1)c1ccc(F)cc1	-2.5%	-27.6%	?	-17.0%	-17.8%	-5.6%	.	.
N=C1C(c2nc3ccccc3[nH]2)=C(O)CN1c1ccccc1	-0.6%	2.8%	13.1%	1.5%	-16.3%	-14.3%	.	.
O=C(O)CCC(=O)Nc1ccc2c(c1)Cc1cc(NC(=O)CCC(=O)O)ccc1-2	0.8%	-10.2%	44.7µM*	-14.2%	25.1µM*	-4.4%[11.6 µM]	.	?
